Compound activity as filed in PubChem BioAssay.
The list is not random: actives were taken first. Their share in the collection is about 12%.
NS1 inh = blocks influenza NS1 protein function. Potency, µM (series often up to 46.1 µM), without a hit: top-dose activity, positive = more growth. 270,000 tested, 0.4% active; note: potency is the fitted concentration of half-maximal effect; actives are rising curves; nearly all actives have a fitted effect of over 50% in size
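S. cerevisiae expressing influenza A NS1, grown in glucose, washed, then diluted 1:100 into pH 6.0 -URA galactose medium with 23 nl compound. Growth recovery read as OD600; NS1-free strain serves as control.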
CHX counter = affects cycloheximide protein synthesis inhibition readout, counter-screen. cell reporter, cycloheximide protein synthesis inhibition counterscreen. max response, %. 300,000 tested, 12% active. AID 2314; in the data active = max response mostly above about 13%, no sharp cut-off; inactive = mostly below about 14%; note: read at 38.3 µM for the half of the compounds with a filed dose; 0% is about no effect
SARS PLpro yeast = SARS-CoV PLP inhibition in yeast; S. cerevisiae expressing SARS-CoV PLpro, growth rescue; Potency, µM (doses to about 32.9 µM), without a hit: at the top dose activity, positive = growth rescue, most hits filed as activators; 330,000 tested, 0.19% active; note: potency is the fitted concentration of half-maximal effect; 0% is about no effect; nearly all actives have a fitted effect of over 55% in size
Shiga toxin inh = blocks Shiga toxin action in Vero cells. 290,000 tested, 9.2% active. inhibition, % at 38.7 µM. Vero cells, Shiga toxin protein synthesis inhibition reporter; in the data active = inhibition mostly above about 28%, no sharp cut-off; inactive = mostly below about 43%; note: 0% is about no effect
Active calls of the source: *; ? = inconclusive; / = not tested or not shown. Unless noted, calls come from the whole dose curve.

SMILES | NS1 inh | CHX counter | SARS PLpro yeast | Shiga toxin inh
COCCCNC(=O)/C=C/c1c(Cl)cccc1Cl | -6.4% | 2.8 | -3.4% | 29.5
COc1ccc(-c2noc(CSc3nc(N)cc(=O)[nH]3)n2)cc1 | 5.0% | 8.0* | -2.6% | 32.5
COc1ccc2nc(NC3=NCCN3)sc2c1 | -61.7% | 55.2* | -86.6% | 28.1*
COc1ccc(/C=C2/C(=O)N(c3nc4ccccc4s3)N=C2CSc2ccc(Cl)cc2)cc1 | 11.5% | 13.5* | -5.4% | 14.2
O=[N+]([O-])c1nn(-c2ccc3c(c2)OCCO3)n(O)c1=NCCCO | -5.0% | 17.6* | 3.0% | 48.4*
CCCCCCC(=O)NNC(=O)CC(=O)Nc1ccccc1C(=O)O | 6.0% | 9.2 | 5.9% | -3.7
CN(Cc1ccccc1)S(=O)(=O)c1cccs1 | -11.4% | -0.6 | 3.8% | -7.9
O=C(NC(=S)Nc1ccc(NC(=O)c2ccccc2)cc1)c1ccc(F)cc1 | 14.1% | 11.6 | -3.7% | -4.5
COC(=O)c1ccc(-c2ccc(OC)c(C3C4C=CCC(C)C4C(=O)N3Cc3ccccc3)c2)cc1 (stereo not drawn) | / | -1.1 | / | 22.1
CC(=O)Nc1ccc(S(=O)(=O)N2CCN(CC3CC4C=CC3C4)CC2)cc1 (stereo not drawn) | 1.6% | -1.3 | 14.0% | 12.4
N#CC1=C(N)Oc2c(ccc3ccccc23)C1c1ccsc1 (stereo not drawn) | 0.7% | 20.3* | -13.3% | 57.4*
O=C(c1cc(COc2ccc3ncccc3c2)on1)N1CCCC(O)C1 (stereo not drawn) | 2.9% | 2.5 | -0.7% | 10.4
COCCN(CC(=O)Nc1ccccc1C(F)(F)F)C(=O)c1ccc(-n2cccn2)cc1 | / | / | -0.2% | /
CCN=C1NN=C(c2cc(C)n(CCc3ccccc3)c2C)CS1 | / | 32.1* | -6.8% | 62.2*
CN1CCN(C(=O)COc2ccc(Oc3ccccc3)cc2)CC1 | -1.3% | 5.8 | 1.2% | 47.1
O=C(O)[C@@H](Br)[C@@H](Br)c1ccccc1[N+](=O)[O-] | 2.1% | / | / | /
O=C(N/N=C1\CCCc2oc(C(=O)O)cc21)c1ccccc1 | -1.1% | 43.6* | 3.9% | 74.2*
O=C1CSC(=O)N1CC(O)COc1ccc(Cl)cc1 (stereo not drawn) | 4.8% | 38.7* | 8.9% | 86.1*
N#CCCN1CCN(C(=S)c2ccc(-c3cccc(Cl)c3)o2)CC1 | -13.6% | 45.0* | -3.4% | 102.8*
Cc1ccc(NC(=S)Nc2cc(C)on2)cc1 | -5.0% | 47.5* | 0.8% | 66.6*
CN(CCC#N)C(=O)COC(=O)c1cccnc1Nc1ccccc1F | / | 15.9* | 0.2% | 21.5
COc1ccc(C(=O)Nc2ccc3cn[nH]c3c2)c(OC)c1 | / | 62.9* | -0.3% | 123.3*
O=C(CSc1nnc(NC(=O)c2cccc(Cl)c2)s1)NCC1CCCO1 (stereo not drawn) | 15.6% | 4.5 | -2.2% | -5.3
CC(=O)c1ccc(NC(=S)NC(=O)/C=C/c2ccccc2)cc1 | 5.1% | 23.7* | 5.0% | 38.3*
COc1cc(/C=N\NC(=O)c2cccnc2)ccc1OC(=O)c1ccccc1Cl | 7.3% | -0.5 | -7.2% | -8.0
SMILES | NS1 inh | CHX counter | SARS PLpro yeast | Shiga toxin inh
O=C(NCC(=O)N1CCCCCC1)c1ccc(Br)cc1 | 10.5% | 34.0* | -9.1% | 46.7*
Fc1ccccc1/C=N/Nc1ncnc2ccccc12 | / | 40.5* | 4.1% | 51.6
Cn1c(=O)[nH]c(=O)c2c1nc(SCC(N)=O)n2Cc1cccc(Br)c1 | 4.9% | -4.0 | 1.3% | 4.2
C=CCOC(=O)C1=C(C)NC(=S)C(C#N)(CC=C)C1c1ccccc1Cl (stereo not drawn) | 1.7% | -1.1 | -0.1% | -8.6
Cc1ccc(-c2csc(N3C(=N)SCC3=O)n2)cc1 | 2.2% | 35.9* | 2.6% | 42.2*
O=C(N/C(=C/c1cccs1)C(=O)N1CCOCC1)c1ccco1 | -4.5% | -1.6 | -20.8% | 11.4
CCCCn1nnc(N(C(=O)c2cccs2)C(=O)c2cccs2)n1 | -43.0% | 37.0* | -1.2% | 85.6*
CCc1nnc(NC(=O)CS(=O)(=O)c2ccccc2)s1 | 10.2% | -2.5 | 13.0% | -2.7
O=C(Nc1ccccc1F)Oc1cccc(OC(=O)Nc2ccccc2F)c1 | -30.1% | 45.5* | -2.2% | 100.7*
O=C(Nc1cccc(NC(=O)c2cccs2)c1)c1ccc(Br)cc1 | 7.5% | 2.3 | -3.8% | 1.3
Cc1cccc(/C(N)=N/OC(=O)C23CC4CC(CC(C4)C2)C3)c1 | -43.0% | 42.4* | / | 83.6*
Cc1ccc(NC(=O)C(C)N2CCCC2)cc1Cl (stereo not drawn) | / | -2.6 | -1.2% | -1.5
O=C(c1ncn[nH]1)N1CCN(c2nc(-c3ccccc3)cs2)CC1 | 4.3% | 15.3* | -9.7% | 48.9
COc1ccc(C(=O)NCCSc2ccccn2)cc1 | 1.4% | 32.2* | -2.3% | 52.8*
CC(C)Oc1ccc(Nc2ncnc3ccccc23)cc1 | -31.2% | 45.1* | -1.3% | 81.6
CCN(CC(=O)NCc1cccs1)C(=O)CCOc1ccccc1 | / | / | -0.8% | /
C#CC1CCCCC1NC(=O)Nc1cnccc1C(F)(F)F (stereo not drawn) | 1.6% | -1.2 | 0.6% | -5.1
CN(C(=O)COC(=O)c1cccnc1Nc1ccccc1F)C1CCS(=O)(=O)C1 (stereo not drawn) | -11.5% | 28.0* | 3.6% | 64.9*
COc1ccc(O)c(CN2CCC(n3nccc3NC(=O)C3CCCC3)CC2)c1 | 5.8% | 0.5 | 2.4% | -22.2
O=C(c1ccccc1Br)N1CCn2c1nc1ccccc12 | -0.2% | -7.7 | -0.7% | -13.5
Clc1cccc(Cl)c1Cn1nnc(N2CCCC2)n1 | -2.9% | 23.1* | -0.1% | 85.9*
C=CCN=C1N[C@@H](c2ccccc2)C(C(=O)OC)=C(C)N1CC | 4.6% | -1.0 | 1.5% | -1.4
Cc1ccc(N2C(=O)N(CC(=O)Nc3cc(Cl)ccc3C)C(=O)C2C)cc1 (stereo not drawn) | / | / | -1.0% | /
O=C(CC(Nc1ccc(F)cc1)C(=O)OCC(=O)c1cccs1)c1ccccc1 (stereo not drawn) | -27.8% | 16.0* | -20.1% | 24.3
Cc1ccc(C)n1-c1cccc(C(=O)Nc2ccccc2)c1 | 10.3% | 17.5* | -0.3% | 36.7
SMILES | NS1 inh | CHX counter | SARS PLpro yeast | Shiga toxin inh
COC(=O)N/N=C/c1cc(N=Nc2ccccc2)ccc1O | -2.8% | 24.8* | -1.4% | 47.4
COc1ccc(NC(=O)C(c2cc3c(cc2[N+](=O)[O-])OCO3)N(C)Cc2ccccc2)cc1 (stereo not drawn) | -2.5% | -3.4 | -0.9% | 32.0
c1ccc(OCCOc2ccccc2-c2nnco2)cc1 | -22.6% | 15.2* | -0.2% | 136.0*
CCc1ccc(OCc2ccccc2C(=O)Nc2ccc3nc(C)cc(N)c3c2)cc1 | / | 26.7 | / | 34.9*
Cc1ccc2[nH]c(O)c(N=Nc3nc4ccccc4s3)c2c1 | 1.6% | -2.2 | -6.8% | -4.6
COc1ccc(CCC(=O)Nc2cc(S(C)(=O)=O)ccc2Cl)cc1 | / | -2.0 | 7.6% | -3.8
Cc1cc(Cc2cc(C)cc(C(C)(C)C)c2O)c(O)c(Cc2cc(C)cc(C(C)(C)C)c2O)c1 | -0.3% | / | / | /
N#Cc1cc2c(nc1SCc1cccnc1)CCCCC2 | -118.1% | 16.5 | / | 129.6*
Cc1ccc(OCC(=O)Nc2ccncc2)c(C)c1 | -22.9% | 19.9* | -1.5% | 23.1
O=C(NC(=S)Nc1ccccn1)c1cncc(Br)c1 | 7.2% | 41.3* | 17.2% | 25.1
COc1ccccc1OCCN1C(=O)S/C(=C\c2ccco2)C1=O | -13.9% | 7.3 | -6.2% | 31.9
CCN(CC)CCOC(=O)c1ccc(NC(=O)C2(c3ccccc3)CCCC2)cc1 | 3.5% | 1.8 | ? | -8.2
CCC(=O)N1CCN(c2ccccc2NC(=O)c2cccs2)CC1 | -6.5% | -2.2 | 1.4% | 1.0
CC(C)N1CCC(N2CCN(CC#Cc3ccccc3)CC2CCO)CC1 (stereo not drawn) | 0.3% | -1.2 | 0.3% | 29.7
